Only some compounds are listed: those with a hit (about 3.7% of all), similar ones and a draw of the others.
TCR act: Activators of T cell receptors: qHTS campaign. primary human leukocytes, anti-CD3, IL-2 HTRF, 48 h. Potency, µM (series often up to 9.22 µM), inactives show top-dose activation of IL-2 secretion, usual class: activators. 330,000 tested, under 10 active; further: % of control where 0% means no effect
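Using a-CD3 beads without co-stimulation, primary human leukocytes were exposed to compounds for 48 hr. An HTRF IL-2 kit measured the cytokine, with europium-to-d2 energy transfer producing emission at 665nm upon 320nm excitation.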
PLK1 PBD block: qHTS for Inhibitors of PLK1-PDB (polo-like kinase 1 - polo-box domain): Primary Screen | Serine/threonine-protein kinase PLK1 (Homo sapiens), P53350 | Plk1 PBD binding of FITC phosphopeptide, fluorescence polarization | Potency, µM, without a hit: max response, negative = inhibition, actives largely listed as inhibitors | 360,000 compounds, 2.8% hits | AID 720504, 2013; further: potency means the concentration at half of the fitted maximal effect; series mostly up to about 57 µM; on the % scale 0 is the no-effect control and ±100 the full control effect; nearly all actives have a fitted effect of over 65% in size
Target sequence (P53350 whole entry, looked up, the tested form may be a part): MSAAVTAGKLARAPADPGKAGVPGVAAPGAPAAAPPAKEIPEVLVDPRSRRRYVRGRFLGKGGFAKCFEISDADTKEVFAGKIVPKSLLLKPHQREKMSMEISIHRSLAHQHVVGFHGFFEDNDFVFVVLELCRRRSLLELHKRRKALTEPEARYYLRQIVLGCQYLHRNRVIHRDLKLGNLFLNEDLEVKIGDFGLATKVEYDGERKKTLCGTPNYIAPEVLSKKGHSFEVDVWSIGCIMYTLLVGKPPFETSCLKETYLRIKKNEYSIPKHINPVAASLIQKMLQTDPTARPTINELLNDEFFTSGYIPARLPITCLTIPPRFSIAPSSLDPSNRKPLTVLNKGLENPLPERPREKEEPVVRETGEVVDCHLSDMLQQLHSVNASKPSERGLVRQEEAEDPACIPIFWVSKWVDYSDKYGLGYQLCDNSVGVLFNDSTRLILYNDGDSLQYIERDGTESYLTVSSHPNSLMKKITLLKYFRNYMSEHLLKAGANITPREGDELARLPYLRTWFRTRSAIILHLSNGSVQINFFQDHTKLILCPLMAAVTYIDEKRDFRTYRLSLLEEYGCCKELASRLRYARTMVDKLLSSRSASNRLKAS
VDR inhibitor: Inhibitors of the vitamin D receptor (VDR): qHTS. Vitamin D3 receptor (Homo sapiens), P11473. VDR-SRC2-3 peptide fluorescence polarization, 2 h. Potency, µM, for inactives: max response, negative = inhibition, most hits filed as inhibitors. 400,000 compounds, 0.93% hits. AID 504847, 2011; further: potency means the concentration at half of the fitted maximal effect; on the % scale 0 is the no-effect control and ±100 the full control effect
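The screen uses fluorescence polarization to detect compounds that interfere with recruitment of the SRC2-3 coactivator peptide to VDR; plates are read after 2 h at room temperature.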
WRN inhibitor: qHTS for Inhibitors of WRN Helicase | Bifunctional 3'-5' exonuclease/ATP-dependent helicase WRN (Homo sapiens), Q14191 | WRN helicase unwinding, fluorescent forked duplex, kinetic | Potency, µM (titrated, usually from 114 µM), without a hit: top-dose activity change, negative = inhibition, most hits filed as inhibitors | 360,000 compounds, 0.46% hits | AID 651768, 2012; further: potency means the concentration at half of the fitted maximal effect; on the % scale 0 is the no-effect control and ±100 the full control effect; nearly all actives have a fitted effect of over 55% in size
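Kinetic red-fluorescence monitoring (525/598 nm) tracks WRN helicase activity after 100 nM fluorophore-quencher forked duplex and 2 mM ATP are added to 20 nM enzyme pretreated 15 min at room temperature with compound.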
FEN1 inh: qHTS Assay for the Inhibitors of Human Flap endonuclease 1 (FEN1). Potency, µM (titrated, usually from 114 µM), for the others: at the top dose activity change, negative = inhibition, actives largely listed as inhibitors. 390,000 compounds, 0.35% hits. Recombinant FEN1 flap cleavage, fluorescence, 15 min; further: potency means the concentration at half of the fitted maximal effect; on the % scale 0 is the no-effect control and ±100 the full control effect; nearly all actives have a fitted effect of over 65% in size
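Nuclease activity of 10 nM FEN1 was measured after 15 min of room-temperature exposure to titrated compounds, by adding 50 nM flap substrate and reading plates at 0 and 15 min.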
PI5P4Ka inh: qHTS for Inhibitors of phosphatidylinositol 5-phosphate 4-kinase (PI5P4K). Phosphatidylinositol 5-phosphate 4-kinase type-2 alpha (Homo sapiens), P48426. 330,000 compounds, 1.2% hits. max response, %. PI5P4Kalpha enzyme, ADP-Glo luminescence, 60 min; stronger effect = lower value; active means max response of -50% or lower; inconclusive means between -30% and -50%; inactive means -30% or higher; further: value at the top dose of about 77 µM; on the % scale 0 is the no-effect control and ±100 the full control effect
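qHTS, 1536-well: enzyme/substrate mix, compound by pin tool, 5 microM ATP final; RT 60 min; ADP-Glo reagents 1 (45 min) then 2 (30 min); luminescence.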
* hit, by the source's call; ? = inconclusive; . = no result given; [ ] = remark or other dose. Unless noted, the call rests on the fitted dose curve; in most records, active means well fitted curve in the direction sought with a large enough effect; inconclusive means small, poorly fitted or top-dose-only effect, or another doubt; inactive means no such curve, though single readings can be large; an effect the other way counts as inactive or inconclusive.

SMILES | TCR act | PLK1 PBD block | VDR inhibitor | WRN inhibitor | FEN1 inh | PI5P4Ka inh
CC(=O)Nc1ccc(SCc2ncc(-c3ccccc3)o2)cc1 | 8% | 13µM* | -9% | -5% | -9% | 1
Cc1ccc(C)c(-c2ccc(C(=O)O)o2)c1 | . | . | 126µM* | . | . | .
COc1ccc(NC(=O)c2ccc(COc3ccccc3OC)o2)cc1OC | 3% | 30µM* | -16% | -19% | 1% | -20
C=C1CCC(O)C/C1=C/C=C1\CCC[C@]2(C)[C@@H]([C@H](C)/C=C/[C@H](C)C(C)C)CC[C@@H]12 (some centres undefined) | . | . | 50µM* | . | . | .
CC1(C)Cc2c(sc3ncn(N)c(=N)c23)CO1 | 4% | -7% | 0% | 2% | -6% | -9
COc1ccccc1CNC(=O)C12CC3CC(CC(C3)C1)C2 | 0% | 27µM* | -19% | -4% | 9% | -7
CCOC(=O)C1(C)NC(c2cccs2)C2C(=O)N(c3ccc(OC)cc3)C(=O)C21 (centres undefined) | 1% | 3.4µM* | 32µM* | ? | 1% | ?
O=C(CCCOc1ccc(Cl)cc1Cl)NCCCn1ccnc1 | -3% | -8% | 15% | 6% | -2% | -2
COc1cccc(C(=O)Nc2cccc(NC(=O)c3ccc(Cl)cc3Cl)c2)c1 | . | . | -19% | . | 8% | .
COc1ccc(C(=O)/C=C/C(=O)N(CC(=O)NCCC(C)C)Cc2cccs2)c(O)c1 | -10% | 34µM* | -10% | -1% | 4% | -14
CC(=O)Nc1nonc1-c1nnc(SCC(=O)Nc2ccccc2Cl)n1C | . | . | -4% | . | -5% | .
Cc1ccc(N/N=C(\C#N)C(N)=S)c(C)c1 | -1% | 19µM* | 50µM* | -7% | 5% | -24
Cc1cccc(CNC(=O)c2ccc3nc(-c4ccccc4)c(-c4ccccc4)nc3c2)c1 | . | . | 15% | . | -9% | .
NS(=O)(=O)c1nn2cc(-c3ccccc3)nc2s1 | . | . | -18% | . | . | .
COc1ccc(Cl)cc1NC(=O)Cn1cc2c(n1)CCC(C)C2 (centres undefined) | . | . | 14% | . | 17% | .
CSc1nnc(Cn2c(=O)sc3ccccc32)n1C | 4%[46.1 µM] | -8% | -19% | 2% | -8% | 4
O=C(O)c1csc(-c2cccc(Cl)c2)n1 | -3% | 27µM* | -23% | -3% | 21% | -10
Cc1cccc[n+]1CC(=O)c1ccc2c(c1)OCCO2 | -2%[46.1 µM] | 27µM* | -22% | 2% | 20% | -20
O=C(/C=C/c1ccc(Br)o1)Nc1nccs1 | 8% | 21µM* | -9% | -6% | -20% | ?
CCN(Cc1ccncc1)Cc1c(O)ccc2cc(Br)ccc12 | 0% | 11µM* | -16% | -26% | -12% | ?
O=C(Nc1cccc(Cl)c1)OCC#CCCl | . | . | 3.5µM* | . | . | .
O=C1C=Cc2cccc3ccc(O)c1c23 | -10% | -1% | 3% | 15% | -8% | -8
COc1ccc(CC(=O)NC2CC(=O)N(c3cccc(F)c3)C2)cc1OC (centres undefined) | . | . | -4% | . | -7% | .
COC(=O)/C=C1/SC(=NC(=O)c2ccc(Cl)cc2)NC1=O | -3% | 34µM* | ? | -24% | -7% | -10
Cc1ccc2c(c1)c1c(c(=O)n(-c3cccc(Cl)c3)c(=O)n1C)n2C | . | . | 1% | . | 0% | .
SMILES | TCR act | PLK1 PBD block | VDR inhibitor | WRN inhibitor | FEN1 inh | PI5P4Ka inh
O=C1NC(=S)N/C1=C/c1cccn1-c1ccc([N+](=O)[O-])cc1 | -1% | -12% | ? | -7% | -19% | -55*
Cc1ccc(-c2nc(-c3cc4cc(Cl)ccc4oc3=O)sc2C)cc1 | . | . | -10% | . | 11% | .
C=C(c1ccc(OCCO)cc1)c1ccc(OCCO)cc1 | 1% | 27µM* | -13% | 10% | 4% | 5
CS(=O)(=O)C1=NSC2=NC(=O)/C(=C\c3cccn3-c3ccc(Cl)cc3)C(=N)N21 | 0%[46.1 µM] | 21µM* | ? | -27%[57.1 µM] | -18% | -81*
NCCOc1ccccc1OCCN | 4% | -5% | 16% | -17% | -3% | 2
O=C(O)Cc1ccc(-n2cccc2)cc1 | . | ? | 7% | 40µM* | ? | -28
CC[C@H](C)N | . | . | 11% | . | . | .
CC1(C)OC(C)(C)/C(=C/Nc2ccc(O)cc2)C1=O | 9%[46.1 µM] | -7% | -4% | -27%[57.1 µM] | -1% | -70*
CCNc1nc(NCC)n2c(SCC(=O)Nc3ccc(Br)cc3F)nnc2n1 | . | 13µM* | 71µM* | ? | -1% | -21
CCOc1ccc(CC(=O)Nc2sc(Cc3ccccc3)cc2C(N)=O)cc1OCC | -1% | 17µM* | ? | -5% | -19% | .
CCn1c(C(=O)N2CCCC(C(=O)NCCCc3ccccc3)C2)cc2sccc21 (centres undefined) | -1%[46.1 µM] | 2% | -11% | -15% | -18% | .
Cc1ccc2nc(-c3cccc(N)c3)oc2c1 | -4% | 0% | -6% | -5% | 1% | .
O=C(CBr)c1ccc([N+](=O)[O-])c(CS(=O)(=O)c2ccc(Cl)cc2)c1 | 3% | -23% | 35µM* | -1% | -11% | -7
Cn1c2ccccc2c(=O)c2c(=O)n(C3CCCCCC3)c(C3CCCCC3)nc21 | -1%[46.1 µM] | -11% | -19% | -27% | 1% | -9
N#Cc1c(NC(=O)C2CC(c3ccccc3O)=NO2)sc2c1CCC2 (centres undefined) | 2%[46.1 µM] | 19µM* | 7% | -12% | 1% | 9
Oc1c(C(c2ccccn2)N2CCCCC2)cc(Cl)c2cccnc12 (centres undefined) | 9% | 30µM* | ? | 1%[11.6 µM] | ? | -25
COc1ccc(NC(=O)Cn2c(=O)n(CCC(=O)NCCc3ccc(OC)c(OC)c3)c(=O)c3ccccc32)cc1Cl | . | . | -4% | . | 23% | .
Nc1[nH]c(=S)[nH]c(=O)c1N | . | . | . | . | 8% | .
CNCCc1cnc(CCC(c2ccccc2)c2ccccc2)[nH]1 | . | . | -13% | . | ? | .
O=C(CCN1C(=O)/C(=C/C=C/c2ccccc2)SC1=S)Nc1nc2ccccc2s1 | -2% | 3% | 12% | 2% | 2% | -2
O=C(O)CNC(=O)c1ccc(OC(F)F)cc1 | 3% | 1% | 12% | 1%[57.1 µM] | 9% | .

Assay outcomes (PubChem BioAssay)
